The list is not random: actives were taken first. Their share in the collection is about 3.8%.
TrxR1 substrate – qHTS Assay for Substrates of Mammalian Selenoprotein Thioredoxin Reductase 1 (TrxR1): qHTS. Potency, µM (series often up to 114 µM), without a hit: at the highest dose activity change, negative = substrate turnover. hit rate 0.01% among 390,000. Thioredoxin reductase 1, cytoplasmic (Rattus norvegicus), O89049. purified TrxR1 substrate turnover, NADPH consumption readout; also: nearly all actives have a fitted effect of over 50% in size
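Rat TrxR1, dispensed at 90 nM, was prereduced with 400 uM NADPH (final) for 5 min at ~22 deg C, then incubated with compound 15 min before 400 uM selenite. A first-read NADPH fluorescence drop versus no-compound background flagged substrates.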
GLS inhibitor – qHTS for Inhibitors of Glutaminase (GLS); GLS enzymatic activity, qHTS titration; Glutaminase kidney isoform, mitochondrial (Homo sapiens), O94925; hit rate 0.21% among 410,000; Potency, µM (top dose mostly 45.5 µM), for inactives: at the highest dose activity change, negative = inhibition, actives largely listed as inhibitors
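Compounds were pin-transferred onto hKGA, after which L-glutamine (1 mM solution) and a detection mix of glutamate oxidase, HRP and Amplex Red were added. Initial and 30 min RT fluorescence reads were collected.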
TrxR1 inh – qHTS Assay for Inhibitors of Mammalian Selenoprotein Thioredoxin Reductase 1 (TrxR1): qHTS; Thioredoxin reductase 1, cytoplasmic (Rattus norvegicus), O89049; recombinant rTrxR1, NADPH fluorescence consumption, selenite substrate; Potency, µM (doses to about 114 µM), for the others: at the highest dose activity change, negative = inhibition, actives largely listed as inhibitors; hit rate 1% among 390,000; AID 588453, 2011; also: nearly all actives have a fitted effect of over 65% in size
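Rat TrxR1 (90 nM in the dispensed reagent) was pre-reduced with 400 uM NADPH for 5 min at room temperature, then incubated with compound for 15 min. After 400 uM selenite was added, NADPH fluorescence (Ex 340/Em 450 nm) was followed for 8 min.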
VDR inhibitor – Inhibitors of the vitamin D receptor (VDR): qHTS; Vitamin D3 receptor (Homo sapiens), P11473; VDR-SRC2-3 peptide fluorescence polarization, 2 h; Potency, µM, inactives show max response, negative = inhibition, usual class: inhibitors; hit rate 0.93% among 400,000; AID 504847, 2011
Target sequence (P11473 whole entry, looked up): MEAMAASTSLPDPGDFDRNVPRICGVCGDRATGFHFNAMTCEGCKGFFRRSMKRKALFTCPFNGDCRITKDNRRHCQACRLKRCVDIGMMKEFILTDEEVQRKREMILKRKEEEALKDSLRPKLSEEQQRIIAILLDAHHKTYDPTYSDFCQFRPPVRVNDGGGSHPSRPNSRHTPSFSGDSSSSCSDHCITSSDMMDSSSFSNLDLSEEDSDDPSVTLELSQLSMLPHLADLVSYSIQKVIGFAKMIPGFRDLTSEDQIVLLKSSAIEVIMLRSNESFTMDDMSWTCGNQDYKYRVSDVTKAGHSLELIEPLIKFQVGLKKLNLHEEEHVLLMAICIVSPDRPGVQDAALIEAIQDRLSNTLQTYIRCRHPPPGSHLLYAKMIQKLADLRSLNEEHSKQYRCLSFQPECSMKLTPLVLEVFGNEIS
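Measured by FP: displacement of SRC2-3 coactivator peptide from VDR by library compounds, following a two-hour ambient incubation.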
KAT2A inh – qHTS Assay for Inhibitors of GCN5L2; GCN5L2 HAT assay, ThioGlo1 CoA-SH fluorescence; hit rate 0.21% among 390,000; Potency, µM (titrated, usually from 58.9 µM), without a hit: at the top dose activity change, negative = inhibition, actives largely listed as inhibitors
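qHTS, 1536-well. 20nM enzyme, pH 7.5 HEPES/EDTA/Tween-20 buffer; 15 min compound preinc., RT. Start: 75uM H3(1-25), 70uM AcCoA, 50uM ThioGlo1. Read Ex340/Em540 at t=0 (autofluorescence flag) and t=20 min.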
Sfp inh – qHTS Assay for Inhibitors of Bacillus subtilis Sfp phosphopantetheinyl transferase (PPTase); 4'-phosphopantetheinyl transferase ffp (Bacillus subtilis), Q9F4F7; Biochemical Sfp PPTase activity, qHTS; Potency, µM, for inactives: largest response in the series, negative = inhibition, actives largely listed as inhibitors; hit rate 3.5% among 310,000; AID 1490, 2009;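 also: the enzyme is Sfp with the accession as filed and its product quenches rhodamine fluorescence; 0% = enzyme reaction without inhibitor and -100% = no enzyme wells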
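Reaction rates are the 30-min fluorescence difference (ex 525, em 598 nm) in wells containing 15 nM Sfp, 5 uM rhodamine-CoA and 12.5 uM BHQ-2-YbbR at pH 7.6 with 10 mM MgCl2.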
* marks the source's active call; other numbers are inactive results; ? = inconclusive; . = no result shown; [ ] = another dose, or the depositor's remark. Calls follow the shape of the dose curve; as a rule, active = well fitted curve in the direction sought with a large enough effect; inconclusive = small, poorly fitted or top-dose-only effect, or another doubt; inactive = no such curve, though single readings can be large; an effect the other way counts as inactive or inconclusive. Unless noted, % is scaled to controls: 0 for no effect and ±100 for the full control effect; potency is read from the fitted curve at half-maximal effect.

SMILES | TrxR1 substrate | GLS inhibitor | TrxR1 inh | VDR inhibitor | KAT2A inh | Sfp inh
COc1ccc(N2CCN(C(=O)c3ccc4c(c3)NC(=O)C(CSCc3c(F)cccc3Cl)N4)CC2)cc1 (stereo not drawn) | . | . | . | . | ? | -27%
O=Cc1c(-c2ccccc2)nc2ccccn12 | 1% | 0% | 9% | -4% | 13% | 22%
Oc1ccc2ccccc2c1CNc1ccccc1 | 24%[57.1 µM] | 6% | -58%[57.1 µM] | 22µM* | . | .
O=c1cc(-c2ccccc2)oc2cc(O[C@@H]3O[C@H](CO)[C@@H](O)[C@H](O)[C@H]3O)c(O)c(O)c12 | . | . | . | . | . | 50µM*
CCCCn1nnnc1C(c1ccccc1)N1CCN(c2ccc(C(F)(F)F)cn2)CC1 (stereo not drawn) | . | 1% | . | . | . | .
COc1ccc2c(c1)nc(SCC(=O)c1cccs1)n2C | 4% | 10% | -3% | -23% | -5% | 89µM*
Cn1cccc1/C=N/NC(=O)c1ccccn1 | -12% | 0% | 8% | ? | -15% | 79µM*
O=C(COC(=O)/C=C/c1ccco1)NCc1ccc(Cl)cc1Cl | -4% | -26% | -9% | -13% | -5% | .
Cc1cc(C)cc(Nc2ccc([N+](=O)[O-])nc2[N+](=O)[O-])c1 | 4% | -2% | -3% | -8% | -5% | 8%
CC(C)N(CC#CCC(O)(c1ccccc1)c1ccccc1)CCO | -14%[57.1 µM] | 0% | 37%[57.1 µM] | 21% | 3% | 45µM*
CCOc1ccccc1N1C(=O)CC(Sc2n[nH]c(-c3ccccc3)n2)C1=O (stereo not drawn) | 7%[57.1 µM] | ? | 1µM* | -11% | -21% | 35µM*
COCCCNC(=O)c1cc(S(=O)(=O)N2CCOCC2)ccc1SCc1cccc(OC)c1OC | 14%[57.1 µM] | 0% | 36%[57.1 µM] | -6% | -4% | 50µM*
CCCCOc1ccc(C2(C)NC(=O)NC2=O)cc1 (stereo not drawn) | 0% | ? | 12% | 25µM* | -2% | 18%
Cc1ccc(C2/C(=C(/O)c3cnn(-c4ccccc4)c3C)C(=O)C(=O)N2CCN2CCOCC2)o1 (stereo not drawn) | 3%[57.1 µM] | 4% | -10%[57.1 µM] | 4% | -17% | 50µM*
COc1cc(SC)ccc1C(=O)N1CCN(c2ccccc2OC)CC1 | -1% | 1% | 11% | -11% | -5% | 20%
Cc1ccccc1-n1c(=O)cc(N2CCN(C(=O)c3ccco3)CC2)[nH]c1=O | 10%[57.1 µM] | -1% | ? | -28% | -3% | 79µM*
CC(=O)Nc1cc(-c2nc3ccccc3o2)ccc1Cl | 10% | -1% | 10% | -15% | -1% | 15%
CCOC(=O)N1CCN(C2CC(=O)N(c3ccc(C)cc3)C2=O)CC1 (stereo not drawn) | 1%[57.1 µM] | -5% | -1%[57.1 µM] | 8% | 2% | 25%
Cc1cccc(C)c1NC(=O)CNC(=O)C(Cc1ccccc1)NC(=O)c1ccccc1 (stereo not drawn) | 9% | 9% | 17% | -11% | -2% | 13%
CCOc1ccc(C(=S)NC2CCCCC2)cc1OC | -2% | -8% | ? | 50µM* | 1% | 45µM*
Cc1cc(=O)n2c3c(sc2n1)C(=O)N(Cc1ccccc1)C3=O | . | . | . | . | -24% | 13µM*
Cc1nc(C(=O)NNC(=O)c2ccc(Cl)cc2)cs1 | 3% | 3% | 9% | 3% | 0% | -3%
COc1ccccc1NS(=O)(=O)c1ccc(C)c(NC(=O)NCCCl)c1 | 1% | -3% | 20% | 12% | -15% | 89µM*
Cc1ccc(Cl)c2sc(NC(=O)c3ccc(S(=O)(=O)N4CCCC4)cc3)nc12 | 0%[57.1 µM] | -8% | 17%[57.1 µM] | 2% | -4% | .
Cn1c(=O)c2[nH]c(N/N=C(/C#N)C(N)=O)nc2n(C)c1=O | 3%[57.1 µM] | ? | 6%[57.1 µM] | 0% | 0% | 56µM*
SMILES | TrxR1 substrate | GLS inhibitor | TrxR1 inh | VDR inhibitor | KAT2A inh | Sfp inh
Cc1ccc(C)c2c1NC(C(=O)O)C1CC=CC21 (stereo not drawn) | 6% | . | 3.2µM* | -22% | . | .
O=C(Nc1ccc(OC(F)(F)F)cc1)c1cc(-c2ccc(Cl)cc2)on1 | -1% | -11% | 20% | -12% | -5% | .
CNc1c(Br)cc(/C=C2\C=C(C(O)c3cc(Br)c(NC)c(Br)c3)c3ccccc32)cc1Br (stereo not drawn) | 0% | . | 38%[0.0914 µM] | . | . | .
CC1(C)[C@@H]2CC[C@]1(C)[C@@H](OC(=O)CSC#N)C2 | . | 7% | . | 50µM* | 3% | 5%
Cc1ccc(O)c(Nc2c3ccccc3nc3ccccc23)c1 | 29%[57.1 µM] | 8.9µM* | 6% | -12% | -3% | -23%
NC(=S)N=Nc1c(O)[nH]c2cc(F)c(F)cc12 | -20% | 3% | ? | -6% | -8% | 45µM*
CCOc1ccccc1NC(=O)c1c(NC(=O)c2ccccc2)sc2c1CCCC2 | 7% | -8% | 3% | -6% | -4% | .
O=C1c2ccccc2C(=O)N1c1nc(-c2cccs2)cs1 | -3% | 7% | -12%[57.1 µM] | 11% | -4% | 25µM*
CN(C)c1ccc(/C=N/Nc2ccc(-n3ccnc3)nn2)cc1 | 1%[57.1 µM] | 13% | 2%[57.1 µM] | -13% | -5% | 45µM*
COc1ccccc1NC(=O)C1=C(C)NC(=O)NC1c1ccc(C)cc1 (stereo not drawn) | -4% | 3% | -12% | 3% | -10% | 10%
Cc1cc(C(=O)Nc2cccc3c2O[C@H](CN(C)CC2CC2)[C@@H](C)CN([C@H](C)CO)C3=O)n(C)n1 | 5% | 4% | 0% | -3% | 0% | .
CCOc1ccc(-c2cc(C(=O)NCc3ccc(F)cc3)[nH]n2)c(C)c1 | . | 4% | . | . | . | .
COc1ccc(Cn2nnnc2CN(Cc2cc3cc(C)ccc3[nH]c2=O)C2CCCC2)cc1 | 9% | -10% | -28% | 7% | -12% | 20µM*
CCc1ccc2[nH]c(=O)c(C(c3nnnn3CCOC)N3CCN(c4ccccc4F)CC3)cc2c1 (stereo not drawn) | 12%[57.1 µM] | 3% | 1%[57.1 µM] | 1% | -11% | 8.9µM*
O=[N+]([O-])c1ccc(O/N=[N+](\[O-])N2CCCCC2)c([N+](=O)[O-])c1 | -11% | . | 22µM* | . | . | .
O=C(CSc1nnc(Cc2cccs2)n1Cc1ccco1)Nc1ccc(Br)cc1 | -12% | 4% | ? | -6% | -36% | 14µM*
